# Screening results deposited in PubChem BioAssay by National Center for Advancing Translational Sciences (NCATS).
# Sampled rows, rich in hits. Any-hit rate of the full collection: about 9.2%.
# JMJD2E inh – inhibitors of human JMJD2E histone demethylase; B2RXH2; JMJD2E catalytic domain, FDH-coupled NADH fluorescence (FDH is formaldehyde dehydrogenase); Potency, µM (highest dose often 57.1 µM), inactives show at the highest dose activity change, negative = inhibition, usual class: inhibitors; 230,000 compounds, 1.6% hits; AID 2147;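 note: 0% = wells with enzyme and -100% = buffer wells without enzyme; nearly all actives have a fitted effect of over 50% in size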
# LMNA splice mod – changes lamin A minigene splicing in HeLa cells | HeLa LMNA splicing GFP/RFP minigene ratio, 48 h | Potency, µM (doses to about 46.1 µM), without a hit: at the top dose ratio change, negative = inhibition, actives largely listed as inhibitors | AID 1487 | 200,000 compounds, 0.01% hits; active = well fitted inhibition curve with a large enough effect in the signal ratio, with a control signal flat, not every such curve was filed as active; inconclusive = small, poorly fitted or top-dose-only effect, or effect the other way, or a change in a side signal; the % refers to the signal ratio; note: % is set by controls: 0 for no effect and ±100 for the full control effect
#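 Read-out is the ratio of GFP to DsRed2 object intensity, acquired by 488 nm laser-scanning cytometry on HeLa lamin A-EGFP minigene reporter cells. Compound incubation 48 hrs at 37 °C in Opti-MEM with 2% FBS; DMSO 0.5% final.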
# HttQ103 aggreg – reduces HttQ103-GFP aggregates in PC12 cells. PC12 HttQ103-GFP aggregates, Acumen cytometry, 40 h. Potency, µM (highest dose often 46.1 µM), for the others: at the highest dose activity change, negative = inhibition, usual class: inhibitors. 220,000 compounds, 1.1% hits; active = well fitted curve in the direction sought with a large enough effect; inconclusive = small, poorly fitted or top-dose-only effect, or another doubt; inactive = no such curve, though single readings can be large; an effect the other way counts as inactive or inconclusive; note: % is set by controls: 0 for no effect and ±100 for the full control effect; nearly all actives have a fitted effect of over 60% in size
#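 PC12 cells stably carrying ecdysone-inducible HTT exon 1 Q103–GFP were induced with tebufenozide (100 nM final) and treated with library compounds in titration. GFP aggregates in lysates were counted by laser scanning cytometry.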
# HTT ATP protect – protects HTT-Q103 PC12 cells, measured by ATP; PC12 HTT-Q103 induced, cytoprotection, ATP luminescence, 40 h; Potency, µM (series often up to 56.4 µM), for inactives: cytoprotection (ATP increase), usual class: activators; 230,000 compounds, 0.14% hits; AID 1471; active = well fitted curve in the direction sought with a large enough effect; inconclusive = small, poorly fitted or top-dose-only effect, or another doubt; inactive = no such curve, though single readings can be large; an effect the other way counts as inactive or inconclusive; note: % of control where 0% means no effect; nearly all actives have a fitted effect of over 45% in size
#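 Stable PC12 Q103-GFP cells in serum-supplemented, phenol red-free DMEM; induction by tebufenozide at 100 nM final; compound dose series; cell viability quantified luminescently from ATP.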
# ALDH1A1 block – ALDH1A1 (human) enzyme inhibition. P00352. Purified ALDH1A1, NADH fluorescence, propionaldehyde substrate. Potency, µM (series often up to 75.3 µM), without a hit: at the highest dose activity, negative = inhibition, most hits filed as inhibitors. 220,000 compounds, 7.3% hits. AID 1030;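 note: plate controls were no enzyme wells and a reference inhibitor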
# Target sequence (P00352 whole entry, looked up): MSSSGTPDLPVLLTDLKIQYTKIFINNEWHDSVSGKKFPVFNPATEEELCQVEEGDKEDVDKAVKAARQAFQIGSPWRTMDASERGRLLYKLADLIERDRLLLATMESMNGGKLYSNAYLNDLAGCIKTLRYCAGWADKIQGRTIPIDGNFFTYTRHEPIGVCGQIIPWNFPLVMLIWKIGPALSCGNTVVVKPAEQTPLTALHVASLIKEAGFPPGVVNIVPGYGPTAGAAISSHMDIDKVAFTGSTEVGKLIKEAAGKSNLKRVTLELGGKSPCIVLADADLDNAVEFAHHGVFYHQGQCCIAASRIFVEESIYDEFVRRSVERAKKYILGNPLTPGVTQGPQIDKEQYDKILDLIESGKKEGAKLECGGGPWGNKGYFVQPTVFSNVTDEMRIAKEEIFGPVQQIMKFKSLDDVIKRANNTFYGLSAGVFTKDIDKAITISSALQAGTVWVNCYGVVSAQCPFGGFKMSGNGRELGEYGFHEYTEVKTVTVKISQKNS
# HPGD block – inhibitors of human 15-hydroxyprostaglandin dehydrogenase (HPGD); P15428; purified HPGD, NADH fluorescence kinetic, PGE2 substrate; Potency, µM, inactives show top-dose activity change, negative = inhibition, most hits filed as inhibitors; 150,000 compounds, 4.3% hits; note: % is set by controls: 0 for no effect and ±100 for the full control effect
# Target sequence (P15428 whole entry, looked up): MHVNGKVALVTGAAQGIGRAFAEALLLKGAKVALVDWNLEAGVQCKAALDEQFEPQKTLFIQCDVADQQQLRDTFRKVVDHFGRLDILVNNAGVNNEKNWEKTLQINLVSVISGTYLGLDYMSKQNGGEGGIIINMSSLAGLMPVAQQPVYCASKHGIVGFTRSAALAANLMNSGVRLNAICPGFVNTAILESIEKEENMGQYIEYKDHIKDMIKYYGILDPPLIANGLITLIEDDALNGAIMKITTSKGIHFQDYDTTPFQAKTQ
#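 20 nM HPGD preincubated 15 min at room temperature with compound in 50 mM Tris-HCl pH 8, 0.01% Tween 20. Started with 1 mM NAD+ and 30 uM prostaglandin E2; NADH fluorescence (360/450 nm) read 5 times over 30-s intervals, last minus first.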
# An asterisk follows results filed as active; i = inactive; ? = inconclusive; · = no result given; [ ] = another dose, or the depositor's remark. Unless noted, calls come from the whole dose curve; as a rule, active = well fitted inhibition curve with a large enough effect (not every such curve was filed as active); inconclusive = small, poorly fitted or top-dose-only effect, or another doubt; inactive = no such curve, though single readings can be large or run the other way. Potency is the fitted concentration of half-maximal effect.
SMILES,JMJD2E inh,LMNA splice mod,HttQ103 aggreg,HTT ATP protect,ALDH1A1 block,HPGD block
COc1ccc(/C=C/C(O)=C(\C#N)c2nnc(N3CCOCC3)n2-c2ccccc2)cc1OC,?,·,-1%,-18%,13µM*,·
CCOc1ccc(C2C(=O)N(C3CCCCC3)CC(=O)N2CCc2ccccc2)cc1OC (configuration not stated),·,-10%[46 µM],·,·,·,·
CC1(C)C=Cc2cc3ccc(=O)oc3cc2O1,?,·,-17%[9.22 µM],-178%,?,i
O=C(NCCS(=O)(=O)N1CCN(c2ccc(F)cc2)CC1)c1cc(=O)c2ccccc2o1,·,5%[46 µM],·,·,·,·
O=S(=O)(NCCc1ccccc1)c1ccc(Cl)nc1,1%,6%,-3%,17%[10 µM],-13%,2%
COC(=O)c1ccc(C2NC(=O)c3c(sc(C)c3C)N2)cc1 (configuration not stated),?,·,0%[9.22 µM],0%[10 µM],24µM*,·
COc1cccc(/C=C2\N=C(SC)SC2=O)c1OC,-2%,8%,-4%,2%,32µM*,25µM*
CCOC(=O)CNC(=O)CSc1nnc(NC(=O)c2ccc(C)cc2)s1,?,1%[9.22 µM],-4%,-175%,?,·
COc1ccc2c(c1)CCc1c(C(=O)N3CCOCC3)noc1-2,-5%,-13%,-21%,25%[10 µM],-9%,-25%
COc1ccccc1CC(NC(C)=O)C(=O)NC1CCN(c2nnnn2-c2ccccc2)CC1 (configuration not stated),-1%,-4%,-11%,-2%[10 µM],5.6µM*,-12%
C=C(Cl)COc1cc(C)cc2oc(=O)cc(CC)c12,?,11%,11%,-6%,?,?
CCOC(=O)C1CCCN(C(=O)CSCc2ccccc2)C1 (configuration not stated),4%,13%,-16%,18%,?,-13%
O=c1c(-c2n[nH]c(=S)o2)cccn1Cc1ccccc1,?,·,11%,-28%,?,·
Cc1cc(C)c(OCC(=O)Nc2nnc(-c3ccco3)o2)c(C)c1,3%,?,19%,-11%[10 µM],0%,·
CC(=O)c1ccc(NC(=S)NC(=O)c2c(Cl)c(C)nn2C)cc1,1%,11%,4%,·,?,-5%
CC(C)n1cc(/C=N/NC(=O)COc2cccc3cccnc23)c2ccccc21,-2%,?,0%,-2%[10 µM],?,·
COC(=O)[C@@]1(Cc2ccc(F)cc2)[C@H]2c3cc(C(=O)N4CCCC4)n(Cc4ccc(C)c(F)c4F)c3C[C@H]2CN1C(=O)c1ccccc1,-6%,·,·,?,4%,-15%
O=C(Cc1n[nH]c(=O)c2ccccc12)OCC(=O)c1ccc2c(c1)OCCO2,6%,?,12%,-116%,-11%,-22%
N#Cc1c(SCC(N)=O)nc(-c2ccccc2)c2c1CCCC2,1%,?,2%,6%,22µM*,-7%
CCOC(=O)CSc1nc2ccccc2c(=O)[nH]1,2%,-1%,6%,7%[10 µM],7%,-17%
O=C(c1ccco1)N1CCC[C@@]2(CCN(c3ccccn3)C2)C1,·,·,·,-18%,?,-28%
COc1cc(-c2nc(S(=O)(=O)c3ccc(Br)cc3)c(N3CCOCC3)o2)cc(OC)c1OC,·,-5%[46 µM],·,·,·,·
CCOC(=O)c1ccc(N2C(=O)CC(Sc3nnc(C)s3)C2=O)cc1 (configuration not stated),-1%,8%,7%,-36%,1µM*,28µM*
COc1ccc(NS(=O)(=O)c2cc(NC(=O)CC3CCCC3)ccc2N2CCOCC2)cc1,?,3%[46 µM],-29%,-77%,3.2µM*,·
CSc1nc(N)c2ncn([C@H]3O[C@H](COP(=O)(O)OP(=O)(O)O)[C@@H](O)[C@@H]3O)c2n1,6%,·,·,?,7%,-5%
SMILES,JMJD2E inh,LMNA splice mod,HttQ103 aggreg,HTT ATP protect,ALDH1A1 block,HPGD block
Cc1c(C(=O)N2CCc3ccccc3C2)sc2nc(-c3ccccc3)cn12,-3%,?,-10%,-4%[1.9 µM],?,7.1µM*
CC(=O)O[C@@H]1[C@H]([N+]2(C)CCCCC2)C[C@@H]2[C@@H]3CC[C@@H]4C[C@@H](OC(C)=O)[C@H]([N+]5(C)CCCCC5)C[C@@]4(C)[C@H]3CC[C@]21C,·,·,·,0%[1.9 µM],·,·
COc1ccc(NC(=O)/C(=C/c2ccc(OC(C)=O)c(OC)c2)NC(C)=O)cc1,4%,3%,12%,7%[10 µM],4µM*,-14%
CN(C)S(=O)(=O)c1ccc(C(=O)Nc2ccc(CCC(=O)N3CCCC3)cc2)cc1,4%,-9%,-24%,-9%,22µM*,16µM*
COc1cc(OC)cc(N(C(=O)c2ccco2)C(C(=O)NC2CCCC2)c2ccc(N(C)C)cc2)c1 (configuration not stated),6%,6%,4%,-2%,?,1%
Cn1c(N)c(C(=O)COC(=O)c2cccs2)c(=O)n(C)c1=O,-2%,7%,-19%,18%[10 µM],14µM*,-11%
COc1ccc(C(=O)C2CCCN(C(=O)c3cc(C(C)C)no3)C2)cc1F (configuration not stated),0%,·,-10%[9.22 µM],-9%[10 µM],1.6µM*,·
Cc1cc([N+](=O)[O-])ccc1NC(=S)NC(=O)Cc1ccccc1,-13%,23%,21%,-6%,?,18µM*
O=C(C1=C[C@H](c2ccccc2)C[C@H](OCc2ccc(CO)cc2)O1)N1CCN(Cc2ccccc2)CC1,20µM*,·,9%[9.22 µM],10%[10 µM],14µM*,·
CC/C(=N\NC(=O)CNC(=O)/C=C/c1ccco1)c1ccccc1,17%,9%,14%,-16%,14µM*,-13%
C=CCn1c(=O)/c(=C/c2ccc(C)o2)s/c1=C(/C#N)C(=O)c1ccccc1,-15%,-3%,-2%,-2%[10 µM],0.71µM*,-12%
Cc1ccccc1S(=O)(=O)Cc1ccc(C(=O)NCc2cccnc2)o1,-23%,-14%,0%,19%[10 µM],14µM*,-8%
O=C(CCN1C(=O)COc2ccccc21)NCCC1=CCCCC1,1%,-11%,-1%,2%[10 µM],32µM*,-13%
CN1CCN(c2ccccc2NC(=O)c2ccc(N3CCCCC3)c([N+](=O)[O-])c2)CC1,-2%,·,6%,-18%[10 µM],22µM*,·
Cn1cc(C(=O)N/N=C/C(Br)=C/c2ccccc2)ccc1=O,-6%,?,?,21%[10 µM],?,28µM*
O=C(Nc1ccc(Cl)c(Cl)c1)Nc1ccc(N2CCCC2)c(S(=O)(=O)Nc2ccccc2Cl)c1,?,?,?,15%[10 µM],7%,-12%
CCCC(=O)Nc1ccc2nc(SCC(=O)Nc3nccs3)sc2c1,4%,-9%,-10%,13%[10 µM],0%,-12%
COc1cc2c(cc1OC)C(COc1cc(C)cc(C)c1)N(C(=O)c1ccc(S(=O)(=O)N3CCCC3)cc1)CC2 (configuration not stated),·,-10%[46 µM],·,·,·,·
CCN(CC)S(=O)(=O)c1ccc2c(c1)nc(CN(C)C(=O)Nc1ccc(F)cc1)n2C,·,10%[46 µM],·,·,·,·
CC(C)(C)c1ccc(C(=O)CSc2n[nH]c(=O)[nH]c2=O)cc1,3%,-14%,-26%,-33%,3%,?
